Results taken from ChEMBL document CHEMBL4513216, “Probing the Open Global Health Chemical Diversity Library for Multistage-Active Starting Points for Next-Generation Antimalarials” (ACS Infect Dis, 2020).
Among all 69,000 compounds or so, about 8,600 (12%) showed an effect of 50% or more. Shown is part of a subset that was picked to be rich in strong results.

Each compound was assayed on Plasmodium berghei (assay: Screen against P. berghei liver stage (PbLuc), transformed with Luciferase, at 10uM). Details: tested at 10 uM.
Type: functional, HepG2
Compound `CCNc1c(NC(=O)NC(C)C)c(=O)oc2ccccc12` has an INHIBITION of 40.3%. In the case of `CCN(C)C(=O)c1cccc(S(=O)(=O)NCCc2csc(N)n2)c1`, the INHIBITION is reported as 48%. `CC(C)c1ocnc1C(=O)N1CC(=O)Nc2cccnc21` gave an INHIBITION of 37.1%. Work on `COc1ccccc1OCCNCc1c(C)nn(C)c1N(C)C` yielded an INHIBITION of -11.98%. Work on `COc1ccc(OC)c(C2CCN(Cc3nc(C)n4ccccc34)C2)c1` (centres undefined) yielded an INHIBITION of 45.8%. `Cc1cc(C)c(-n2cccn2)c(CN2CCOCC(CN(C)C)C2)c1` (centres undefined) was tested, and the INHIBITION was 36.5%. For `CS(=O)(=O)N1CCC2(CC1)c1ccccc1[C@@H](N1CCSCC1)[C@@H]2O`, the INHIBITION was 24.4%. `CCOCCN1Cc2ncn(C)c2C(COCC2CCOCC2)C1` (centres undefined) showed an INHIBITION of 36.9%. `CN1CCOCC2(CCCN(C(=O)c3cnccn3)C2)C1` (centres undefined) was tested, and the INHIBITION was 18.3%. For `CCn1ncc(CN2CCN(C(=O)Cn3cc(Br)c(C)n3)CC2)c1C`, the INHIBITION was 34%. In the case of `O=C(O)Cn1ccc2c(Cl)cccc21`, the INHIBITION is reported as 19.3%. Compound `COCCNC(=O)c1sccc1N(C)S(=O)(=O)c1ccc(Cl)cc1` has an INHIBITION of 51.6%. In the case of `O=S(=O)(N1CCCC1)N1CC(c2ccnc(Nc3ccccn3)n2)C1`, the INHIBITION is reported as 26.7%. `COCC(C)NC(=O)c1sccc1-n1cnnn1` (centres undefined) gave an INHIBITION of 36.5%. In the case of `CC(=O)N1CCCN(C(=O)c2ccc(Cn3ccccc3=O)o2)CC1`, the INHIBITION is reported as 19.45%. In the case of `CCOc1ccccc1C(=O)N(C)C(C)c1ccc(S(C)(=O)=O)cc1` (centres undefined), the INHIBITION is reported as -162%. For `c1cn(CCc2c[nH]cn2)c(-c2cc(CN3CCCC3)cs2)n1`, the INHIBITION was 60%. In the case of `Cn1cc(CNC2CCC(O)CC2)c(-c2cc3ccccc3o2)n1` (centres undefined), the INHIBITION is reported as 72.1%. For `CCn1ccnc1C1CCN(C(=O)C(O)c2ccc(Cl)cc2)CC1` (centres undefined), the INHIBITION was 6.66%. With `CNC(=O)c1cc2c(nc1N(C)C)CCN(S(=O)(=O)N(C)C)CC2` the INHIBITION was 44.8%. `CC(=O)NC[C@]1(O)CCN(C(=O)c2ccc3c(c2)CCC3)C[C@H]1O` showed an INHIBITION of 14.5%. In the case of `CCN1CCCC(O)(CN(C)Cc2c(C)nn(C)c2C)C1` (centres undefined), the INHIBITION is reported as 42.4%. With `O=C(Nc1cccc(C(=O)OCC2CCCN2)c1)c1ccoc1` (centres undefined) the INHIBITION was -97.2%. `Cc1nn(C)c(C)c1-c1ccc(=O)n(C(C)C(=O)NCc2ccco2)n1` (centres undefined) gave an INHIBITION of 15.7%. `CSCc1cc(F)ccc1CNC(=O)N1CCCC(CO)C1` (centres undefined) was tested, and the INHIBITION was 78.3%. `COCCN1C[C@@H]2CN(c3ncc(F)cn3)C[C@@H]2C1=O` was tested, and the INHIBITION was 53.4%. `Cc1cnc(C(=O)N2CCC(C(=O)c3cc(F)ccc3F)CC2)cn1` gave an INHIBITION of -121%. With `O=c1ccc(-c2cccs2)nn1CN1CCOC(c2ccccc2)C1` (centres undefined) the INHIBITION was -16.5%. Compound `CC(C)N(C)Cc1nnn2c1CN(Cc1cccnc1)CCC2` has an INHIBITION of -50.9%. For `CCS(=O)(=O)N1CCC2(CC1)CC(COC)N(c1ncccn1)C2` (centres undefined), the INHIBITION was 65.6%. With `CS(=O)(=O)Cc1ccc(C(=O)NC2CCc3nccn3C2)o1` (centres undefined) the INHIBITION was -16.38%. Compound `O=C(NCCn1ccnc1-c1cc2n(n1)CCNC2)c1ccc(F)cc1` has an INHIBITION of 8.08%. `CC(=O)NCc1cc2n(n1)CCN(Cc1ccccc1OC(F)(F)F)C2` gave an INHIBITION of 53.8%. `Cc1ccsc1C(=O)N(C)Cc1ccncc1` was tested, and the INHIBITION was 3.1%. In the case of `Cc1cc(C)n2c(CCCNS(=O)(=O)c3ccc(F)cc3)nnc2n1`, the INHIBITION is reported as 15.4%. `CCn1ncc(CNC(=O)c2cn(CCC3CCCCN3)nn2)c1C` (centres undefined) was tested, and the INHIBITION was 83.8%. Work on `Cc1cc(-c2ccnn2C)nc(C2CCCN(S(C)(=O)=O)C2)n1` (centres undefined) yielded an INHIBITION of 16.99%. Compound `CCN1CCOCC2(CCCN(c3nncs3)C2)C1` (centres undefined) has an INHIBITION of 52.3%. Work on `CC(=O)N1CCCC1c1cccc(Cc2ccccc2Cl)n1` (centres undefined) yielded an INHIBITION of 38.2%. In the case of `Cc1noc(C)c1-c1cccc(C2CCN(CC(=O)N(C)C)CC2)n1`, the INHIBITION is reported as 8%. Work on `CCCc1cc(NC(=O)c2ccc(Cl)c(N3CCNC3=O)c2)n[nH]1` yielded an INHIBITION of -26.4%. Work on `O=C(NCCc1cccs1)[C@H]1CO[C@H]2CCN(C3CCC3)C[C@H]2C1` yielded an INHIBITION of 62%. For `Cc1ccc(-c2c(C(=O)NC3CCN(C)CC3)csc2C)cc1`, the INHIBITION was 68.4%. `CC[C@H](C)Nc1ncc(-c2ccn(C3CCN(C(C)=O)CC3)n2)cn1` showed an INHIBITION of 24.8%. `CN1CC(=O)N(c2cnn(C)c2)CC12CCN(C(=O)c1ccsc1)C2` (centres undefined) gave an INHIBITION of 51.7%. Work on `CCCn1cc2nc(N3CCCC3)[nH]cc-2c1=O` yielded an INHIBITION of 44.9%. Work on `CN(c1ccc(C(=O)NCCCN2CCOCC2)c(Cl)c1)S(C)(=O)=O` yielded an INHIBITION of 46.8%. Compound `c1cc(C2CC2)n2cnc(C3CN(Cc4ccncc4)CCO3)c2c1` (centres undefined) has an INHIBITION of 51.2%. In the case of `CC(C)NC(=O)NCc1nnc2n1C(C(=O)N(C)C)CC2` (centres undefined), the INHIBITION is reported as 9.32%. `Cc1cc(CN2CCCC2)cc(Oc2ccc3c(c2)CC(CN)O3)c1` (centres undefined) was tested, and the INHIBITION was 4.68%. In the case of `CN(C)C(=O)[C@H]1C[C@H]2OCC[C@H]2N(Cc2ccc3ccccc3n2)C1`, the INHIBITION is reported as 25.2%. `Cn1ccc(C(=O)N2C[C@@H]3OCCN(c4ncccn4)[C@@H]3C2)n1` was tested, and the INHIBITION was 18.4%. `Cn1cc(CN2CC[C@H]3O[C@H](C(=O)Nc4cnccn4)CC[C@H]32)cn1` was tested, and the INHIBITION was 30.3%. Work on `O=c1[nH]c(CCN2CCCC2Cn2cccn2)nc2ccccc12` (centres undefined) yielded an INHIBITION of 14.4%. `Cn1ncc(Cl)c1C(=O)NCCN1CCC(O)(c2ccc(F)cc2)CC1` was tested, and the INHIBITION was 6.3%. `COc1cc(F)c(NC(=O)N(C)CCNC(=O)N(C)C)cc1F` gave an INHIBITION of 36.3%. Compound `O=C1C[C@H]2[C@@H](CCN2C(=O)Cc2ccccc2)N1Cc1cccnc1` has an INHIBITION of -6.05%. With `Cc1cnc(N)nc1N1CCN(CCCO)CC1` the INHIBITION was 42.1%. In the case of `CN(C)C(=O)CN1CCC(c2cccc(Cc3ccc(F)cc3)n2)CC1`, the INHIBITION is reported as 24.4%. `COCCOc1ncccc1C(=O)N1CCCC(n2ccnc2C)C1` (centres undefined) gave an INHIBITION of -19.9%. `c1cc(CN2Cc3nnn(CC4CC4)c3C(COCC3CC3)C2)co1` (centres undefined) showed an INHIBITION of 29.6%. In the case of `OCCC1CN(c2nc(-c3ccncc3)nc3c2CCNCC3)CCO1` (centres undefined), the INHIBITION is reported as 11.8%. With `CNC(=O)c1cc2c(nc1NCC(C)C)CCN(CCOC)CC2` the INHIBITION was 21.1%. For `Cc1nc(CN2CCC(c3nc4cc(Cl)ccc4o3)CC2)oc1C`, the INHIBITION was -6.88%. Work on `Cc1cc(N2CCCC(O)(CN(C)C(=O)CCN)C2)c2cnccc2n1` (centres undefined) yielded an INHIBITION of -6.88%. With `Cc1cnn(CC2CN(c3nnc(C)c(C)c3C#N)CCO2)c1` (centres undefined) the INHIBITION was 15.635%. `COc1ccc2nnc(C(=O)NC3CCCC3)nc2c1` gave an INHIBITION of -65.8%. `O=C(CNCc1ccccc1Cn1cccn1)Nc1cnccn1` gave an INHIBITION of 38.5%. In the case of `O=C(c1ccccc1)N1C[C@H]2CC[C@@H](C1)N(C(=O)CN1CCOCC1)C2`, the INHIBITION is reported as 0.897%.
